Results taken from PubChem BioAssay.
Values without a mark were called inactive. Activity calls are given as the source filed them. Cut-off read from the data, not from the text of the source, unless noted: active = inhibition above about 36%; inactive = the rest.

Legend:
[1] = system: transactivating tegument protein VP16 (Human herpesvirus 1); experiment: compounds suppressing VP16-driven luciferase signal – cell-based, luminescence, single concentration, counter-screen for SRC2 inhibitor project (AID 652007); conditions: cell-based VP16 transactivation luciferase reporter, at 8.9 µM, active compounds read high
[2] = target: Nuclear receptor coactivator 2 (Homo sapiens) (UniProt Q15596); experiment: inhibition of GAL4-SRC2 driven luciferase expression – cell-based, luminescence, HEK293, triplicate, confirmation (AID 652008;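 active = mean inhibition above 46.5%, the solvent-only control mean plus 3 SD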;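 note: 0% = DMSO-treated cells and 100% = Gossypol at 36 µM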); conditions: HEK293 GAL4-SRC2 luciferase reporter, at 8.9 µM, active compounds read high
Nuclear receptor coactivator 2 (Homo sapiens), sequence (Q15596 whole entry, looked up, the tested form may be a part): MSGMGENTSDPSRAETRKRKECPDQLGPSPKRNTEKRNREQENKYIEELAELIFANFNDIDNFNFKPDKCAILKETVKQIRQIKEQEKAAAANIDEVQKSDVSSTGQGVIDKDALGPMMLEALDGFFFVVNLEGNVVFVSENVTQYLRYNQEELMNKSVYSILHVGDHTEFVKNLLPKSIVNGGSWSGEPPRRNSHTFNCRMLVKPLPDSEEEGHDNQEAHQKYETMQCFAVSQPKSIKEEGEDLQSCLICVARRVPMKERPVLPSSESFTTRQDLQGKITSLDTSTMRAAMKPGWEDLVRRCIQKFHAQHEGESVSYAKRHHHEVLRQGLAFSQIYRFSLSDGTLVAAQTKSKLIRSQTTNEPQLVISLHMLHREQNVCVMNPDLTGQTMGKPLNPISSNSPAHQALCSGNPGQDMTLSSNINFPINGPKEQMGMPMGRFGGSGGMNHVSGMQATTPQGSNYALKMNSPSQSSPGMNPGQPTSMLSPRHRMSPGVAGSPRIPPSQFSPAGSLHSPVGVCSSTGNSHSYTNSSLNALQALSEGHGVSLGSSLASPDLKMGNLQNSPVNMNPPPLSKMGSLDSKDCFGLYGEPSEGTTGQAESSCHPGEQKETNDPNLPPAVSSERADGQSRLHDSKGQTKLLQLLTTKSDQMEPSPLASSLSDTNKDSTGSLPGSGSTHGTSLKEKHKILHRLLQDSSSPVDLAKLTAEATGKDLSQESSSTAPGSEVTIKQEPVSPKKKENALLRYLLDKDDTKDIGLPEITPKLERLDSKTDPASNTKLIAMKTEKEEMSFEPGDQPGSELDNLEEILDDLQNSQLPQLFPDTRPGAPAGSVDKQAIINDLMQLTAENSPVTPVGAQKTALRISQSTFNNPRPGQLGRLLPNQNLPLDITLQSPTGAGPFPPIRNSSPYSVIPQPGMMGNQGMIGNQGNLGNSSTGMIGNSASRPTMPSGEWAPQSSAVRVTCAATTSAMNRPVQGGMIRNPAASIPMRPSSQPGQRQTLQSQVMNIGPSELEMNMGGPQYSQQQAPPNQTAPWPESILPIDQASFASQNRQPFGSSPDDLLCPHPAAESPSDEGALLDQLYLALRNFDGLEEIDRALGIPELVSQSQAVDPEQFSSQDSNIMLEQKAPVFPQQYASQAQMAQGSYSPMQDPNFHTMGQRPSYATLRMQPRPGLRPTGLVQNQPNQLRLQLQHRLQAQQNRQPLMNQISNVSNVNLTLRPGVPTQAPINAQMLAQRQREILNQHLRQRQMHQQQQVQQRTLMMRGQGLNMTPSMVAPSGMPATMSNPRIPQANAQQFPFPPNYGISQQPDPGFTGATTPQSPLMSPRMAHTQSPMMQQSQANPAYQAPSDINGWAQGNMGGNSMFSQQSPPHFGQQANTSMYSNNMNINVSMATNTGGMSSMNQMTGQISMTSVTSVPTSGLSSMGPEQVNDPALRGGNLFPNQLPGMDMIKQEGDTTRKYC

Row | Compound | inhibition [1] | inhibition [2]
1 | Cc1nc([N+](=O)[O-])c(C(=O)OCc2ccccc2F)n1C | -22.8% | 1.38%
2 | Cc1ccc(/C=C2/SC(=S)N(CCCC(=O)Nc3cc([N+](=O)[O-])ccc3O)C2=O)cc1 | 27.4% | 49.7% (active)
3 | CC(=O)CCc1ccc(OCCCCN2CCC(Cc3ccccc3)CC2)cc1 | 13.2% | 0.94%
4 | COc1ccc(C2C(O)C(c3c[nH]c4ccccc34)=NN2C(=O)CCl)cc1 (stereo not drawn) | 72.7% (active) | 79.9% (active)
5 | O=C(c1ccccc1F)N1CCN(S(=O)(=O)c2ccc3c(c2)OCCO3)CC1 | 3.25% | 22.9%
6 | O=C(c1ccc(Cl)cc1)C(CN1CCCC1)c1ccccc1 (stereo not drawn) | 26.1% | 53.9% (active)
7 | O=C(CCCc1cccs1)N1CCN(S(=O)(=O)c2ccccc2Br)CC1 | -1.31% | -4.17%
8 | CC/C=C\[C@H](O)[C@H](O)C1=C(C)C(=O)[C@]2(O1)C(=O)N[C@@](OC)(C(=O)c1ccccc1)C2O (stereo partly drawn) | -28.1% | -3.87%
9 | CCc1nnc(NC(=O)c2nc(S(=O)(=O)Cc3ccc(C)cc3)ncc2Cl)s1 | 48.1% (active) | 58.3% (active)
10 | Cc1ccc([C@@H]2CC=C(C(=O)O)[C@H](c3ccccc3)N2S(=O)(=O)c2ccccc2C)cc1 | 0.1% | -13%
11 | COc1ccc(NS(=O)(=O)c2ccc(OC)c(N(C)S(=O)(=O)c3ccc(Cl)cc3)c2)cc1 | 17.3% | 31.2%
12 | O=C(CCl)Nc1cccc(S(=O)(=O)NC2=NCCC2)c1 | 76.2% (active) | 38.1%
13 | O=C(Nc1ccc2c(c1)OCCO2)c1ccc(Br)c(S(=O)(=O)N2CCOCC2)c1 | -39.8% | 45.5%
14 | COc1ccc(OC)c(S(=O)(=O)Nc2ccc3c(c2)OCCO3)c1 | -22.5% | 21.2%
15 | CC1CCCC(C)N1C(=O)c1cccc2c1-c1ccccc1/C2=N/O (stereo not drawn) | -10.5% | 8.15%
16 | Clc1cccc(CN2CCN(c3ncc(Cc4ccccc4)cn3)CC2)c1Cl | -0.77% | 24.5%
17 | Cc1ccc2c(c1)nnn2C1CCN(CC(=O)N(c2ccccc2)c2ccccc2)CC1 | 14.5% | 33.7%
18 | CCOC(=O)CCC(=O)c1c(C)oc2ccc(OC)cc12 | 6.24% | -15%
19 | Cc1ccc(NC(=O)C2CCN(S(=O)(=O)c3c(C)noc3/C=C/c3ccco3)CC2)nc1 | 11.6% | 22.4%
20 | CCC(Cc1ccccc1)NC(=O)C1CCN(c2nn3c(=O)cc(C)nc3s2)CC1 (stereo not drawn) | -17.6% | -18.8%
21 | Cc1ccc(NC(=O)C2CCN(S(=O)(=O)c3cc([N+](=O)[O-])ccc3Cl)CC2)nc1 | 10.7% | 24.3%
22 | O=C(Nc1nnc(SCc2ccc(F)cc2)s1)c1cccnc1Cl | -9.69% | -19.9%
23 | Cc1cc(N/N=C/c2ccc(O)cc2)nc(NS(=O)(=O)c2ccccc2)n1 | -14.1% | 16.5%

Row | Compound | inhibition [1] | inhibition [2]
24 | CN(Cc1ccccc1)S(=O)(=O)c1ccc(Cl)c(C(=O)NCCCN2CCOCC2)c1 | -5.53% | 5.69%
25 | O=C(c1c[nH]c2ccccc12)C(Cl)c1ccccc1 (stereo not drawn) | 27.7% | 33.8%
26 | COCCN(C(=O)Cc1ccc(S(=O)(=O)N2CCOCC2)s1)c1c(N)n(CC(C)C)c(=O)[nH]c1=O | 1.4% | -13.1%
27 | CCCC1=Nc2cc(C(=O)NCCCOCC)ccc2Sc2ccccc21 | -2.83% | 15.5%
28 | Cc1ccc2c(c1)N(C(=O)CCC(=O)NCCCN1CCN(C)CC1)CC(C)O2 (stereo not drawn) | -11.4% | -10.8%
29 | C=CCN(CC=C)C(=O)c1cccc(S(=O)(=O)N2c3ccccc3CC2C)c1 (stereo not drawn) | 24.9% | 28.7%
30 | Cn1c(=N)n(CC(=O)c2ccc(F)cc2)c2ccccc21 | -28.2% | -22.8%
31 | COc1ccc(CC(=O)NNC(=O)c2ccc(Br)o2)cc1 | -9.53% | -27.1%
32 | O=C(CN1C(=O)c2ccccc2S1(=O)=O)c1ccccc1Cl | 37.8% (active) | 68.9% (active)
33 | O=C(CCl)N(Cc1cc(=O)[nH]c2ccccc12)c1ccccc1 | 38.6% (active) | 50.5% (active)
34 | COc1ccc(NC(=O)c2cccc(N3C(=O)c4cccc([N+](=O)[O-])c4C3=O)c2)cc1 | -32.3% | -27.1%
35 | COc1ccc(Nc2nc(C)nc3c2oc2ccccc23)c(OC)c1 | 2.99% | 4.48%
36 | COc1ccc2nc(NC(=O)C3CCN(S(=O)(=O)c4cccc5nsnc45)CC3)sc2c1 | 39.9% (active) | 52.5% (active)
37 | CCOc1ccc(-c2nc(CSCC(=O)NC3CCN(Cc4ccccc4)CC3)c(C)o2)cc1 | 8.65% | 19.7%
38 | CC(C)(C)c1nnc2sc(SCC(=O)c3cccs3)nn2c1=O | 15.5% | 30%
39 | CCCc1nc(SCC(=O)Nc2cc(C)on2)c2ccccc2n1 | 1.01% | 10.1%
40 | O=C(NCc1ccco1)/C(=C/c1cccc([N+](=O)[O-])c1)NC(=O)c1ccco1 | -6.26% | -17.7%
41 | CC1(C)CC(=O)C/C(=N/Nc2nc3ccccc3s2)C1 | -61.5% | -13.5%
42 | CC(C)OC(=O)c1ccc(NCc2cc(O)ccc2O)cc1Cl | 19.4% | 89.1% (active)
43 | CCOC(=O)C1=CCN(S(=O)(=O)c2cccc(Cl)c2)C1c1ccc(Cl)c(Cl)c1 (stereo not drawn) | -7.88% | 7.77%
44 | Cc1ccc(C)c(NS(=O)(=O)c2cc(C(=O)NCCSC3CCCCC3)ccc2C)c1 | -17.6% | 3.68%
45 | O=C(/C=C/c1cn(-c2ccccc2)nc1-c1cccnc1)c1ccco1 | 29.5% | 39.6%
46 | CN(C)c1ccc(C(C[N+](=O)[O-])c2c(N)n(C)c(=O)n(C)c2=O)c(F)c1C#N (stereo not drawn) | 6.34% | 6.89%

Row | Compound | inhibition [1] | inhibition [2]
47 | CC12CCC(=O)C=C1CCC1C2CCC2(C)C(c3csc(N)n3)CCC12 (stereo not drawn) | 10.2% | 24.6%
48 | CC(C)(C)NS(=O)(=O)c1ccc(Oc2ncc(C(F)(F)F)cc2Cl)cc1 | -20% | 14.2%
49 | CN1C(=O)C(c2cn(C)c3ccccc23)(c2cn(C)c3ccccc23)c2cc(F)ccc21 | 11.8% | -37.4%
50 | Cc1cccnc1CN1CCN(C(=O)c2cc(COc3ccc4ncccc4c3)on2)CC1 | 8.23% | 15.3%
51 | COc1ccc(S(=O)(=O)N2CCCC(C(=O)NCc3ccncc3)C2)cc1 (stereo not drawn) | -0.24% | 10.6%
52 | O=C(NCCc1ccccc1)C(c1cccs1)N(C(=O)CCl)c1ccc(Cl)cc1 (stereo not drawn) | 22.9% | 52.8% (active)
53 | COc1cc(OC)c(CN2CCc3c([nH]c4ccccc34)C2)cc1Br | -7.11% | -4.79%
54 | Cc1ccc(C(=O)OCC(=O)NC2CCCC(C)C2C)cc1S(=O)(=O)N1CCCCC1 (stereo not drawn) | -10.8% | 9.97%
55 | O=C(CSCCO)Nc1ccc(C23CC4CC(CC(C4)C2)C3)cc1 | -57.7% | 41.9%
56 | COc1ccc(C(=O)C(CN2CCCC2)c2ccccc2)cc1 (stereo not drawn) | 0.75% | 40.2%
57 | O=[N+]([O-])c1ccc(-c2ccc(S(=O)(=O)NCCN3CCCC3)cc2)cc1 | 12.2% | 17.4%
58 | CC(OC(=O)C1CCCCC1)C(=O)Nc1cccc([N+](=O)[O-])c1 (stereo not drawn) | -0.78% | 9.77%
59 | CC(C)=CCC[C@@]1(C(=O)O)[C@H]2CC=C(CO)[C@@H]1CC/C(C)=C/CC/C(C)=C/C2 | 14.6% | 17.2%
60 | O=C(c1ccc(S(=O)(=O)Cc2cc(F)ccc2F)c([N+](=O)[O-])c1)N1CCOCC1 | 5.57% | 13.5%
61 | COc1cc(Nc2nc(-c3ccccc3)c3cc(C)ccc3n2)cc(OC)c1OC | 6.86% | 10.7%
62 | O=C(CCl)Nc1ccccc1C(=O)NCc1ccccc1 | 0.94% | 42.9%
63 | NC(=O)CC(NC(=O)c1ccc(Br)cc1)c1ccc(N2CCCCCC2)c([N+](=O)[O-])c1 (stereo not drawn) | 9.13% | 23.3%
64 | COc1ccc(CNCc2ccc(C(F)(F)F)cc2)cc1OC | 0.19% | -3.81%
65 | COC(=O)c1ccc(/C=C2/SC(=S)N(CCCC(=O)Nc3ccc(O)cc3)C2=O)cc1 | 15.8% | 7.74%
66 | CCOc1cccc(NC(=O)C2CCCN(S(=O)(=O)c3ccc(OC)cc3)C2)c1 (stereo not drawn) | -26.5% | -6.98%
67 | COc1ccc(C(=O)NC(=C(Cl)Cl)S(=O)(=O)c2ccc(C)cc2)cc1 | 3.97% | 36.6%
68 | COc1ccc(-c2nnc(SCc3cccc(F)c3)n2-c2ccccc2)cc1 | -12.4% | -7.06%
69 | O=c1[nH][nH]c(-c2ccccc2O)c1C(C[N+](=O)[O-])c1ccc(Br)cc1 (stereo not drawn) | 24.3% | -0.61%
